Only some compounds are listed: those with a hit (about 1.5% of all), similar ones and a draw of the others.
rTrxR1 inhibitor – rat TrxR1 inhibition | 390,000 compounds, 1% hits | Potency, µM (titrated, usually from 114 µM), inactives show at the top dose activity change, negative = inhibition, usual class: inhibitors | O89049 | recombinant rTrxR1, NADPH fluorescence consumption, selenite substrate; active = well fitted curve in the direction sought with a large enough effect; inconclusive = small, poorly fitted or top-dose-only effect, or another doubt; inactive = no such curve, though single readings can be large; an effect the other way counts as inactive or inconclusive; also: potency is read from the fitted curve at half-maximal effect; % is scaled to controls: 0 for no effect and ±100 for the full control effect; nearly all actives have a fitted effect of over 65% in size
Target sequence (O89049 whole entry, looked up): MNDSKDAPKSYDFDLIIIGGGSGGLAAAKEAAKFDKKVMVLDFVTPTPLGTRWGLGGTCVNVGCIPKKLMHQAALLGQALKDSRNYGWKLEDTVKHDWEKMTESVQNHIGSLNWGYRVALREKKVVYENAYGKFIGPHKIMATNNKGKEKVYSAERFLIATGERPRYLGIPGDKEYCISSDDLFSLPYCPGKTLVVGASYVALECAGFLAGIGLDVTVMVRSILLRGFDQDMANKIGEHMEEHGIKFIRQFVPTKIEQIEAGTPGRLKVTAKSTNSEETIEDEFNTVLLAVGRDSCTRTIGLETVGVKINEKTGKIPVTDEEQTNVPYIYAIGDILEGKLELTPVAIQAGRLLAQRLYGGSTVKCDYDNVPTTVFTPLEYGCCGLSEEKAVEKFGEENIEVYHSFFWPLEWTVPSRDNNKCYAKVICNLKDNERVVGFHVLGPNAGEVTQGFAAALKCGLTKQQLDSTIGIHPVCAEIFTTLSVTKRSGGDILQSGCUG
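Rat TrxR1 (90 nM in the dispensed reagent) was pre-reduced with 400 uM NADPH for 5 min at room temperature, then incubated with compound for 15 min. After 400 uM selenite was added, NADPH fluorescence (Ex 340/Em 450 nm) was followed for 8 min.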
TrxR1 substrate – rat thioredoxin reductase 1 substrate activity; 390,000 compounds, 0.01% hits; Potency, µM (top dose mostly 114 µM), for the others: at the top dose activity change, negative = substrate turnover; purified TrxR1 substrate turnover, NADPH consumption readout; active = well fitted curve in the direction sought with a large enough effect; inconclusive = small, poorly fitted or top-dose-only effect, or another doubt; inactive = no such curve, though single readings can be large; an effect the other way counts as inactive or inconclusive; also: potency is read from the fitted curve at half-maximal effect; % is scaled to controls: 0 for no effect and ±100 for the full control effect; nearly all actives have a fitted effect of over 50% in size
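Rat TrxR1, dispensed at 90 nM, was prereduced with 400 uM NADPH (final) for 5 min at ~22 deg C, then incubated with compound 15 min before 400 uM selenite. A first-read NADPH fluorescence drop versus no-compound background flagged substrates.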
Six1-Eya2 inh – Six1/Eya2 interaction inhibition | AlphaScreen GST-Six1/His-Eya2 binding, biochemical; stronger effect = lower value | activity change, % (test concentration not listed) | 360,000 compounds, 0.56% hits; in the data active = activity change below about -65%; inconclusive = mostly about -30% to -63%; also: % is scaled to controls: 0 for no effect and ±100 for the full control effect
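AlphaScreen luminescence read after one hour at 37 °C in darkness. Pin-transferred compounds met GST-Six1 and His-Eya2 protein (5X stock 250 nM/500 nM) plus glutathione donor and Ni-chelate acceptor beads (5X, 50 ug/mL).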
CtBP-E1A inh – inhibitors of CtBP/E1A interaction; AlphaScreen GST-E1A/His-CtBP binding, 1536-well; stronger effect = lower value; activity change, % (test concentration not listed); 340,000 compounds, 0.49% hits; AID 651724; in the data active = activity change below about -65%; inconclusive = mostly about -30% to -63%; also: % is scaled to controls: 0 for no effect and ±100 for the full control effect
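AlphaScreen with 125 nM GST-E1A and 125 nM His-CtBP (5X stocks) in Tris pH 8.0, 300 mM NaCl, BSA, Tween 20, TCEP. Compounds preincubated 2 h at 37 deg C, then glutathione donor/nickel acceptor beads added for 1 h at 37 deg C in dark.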
Eya2 phos inh – blocks the phosphatase activity of human Eya2; 330,000 compounds, 0.006% hits; AID 488837; O00167; Potency, µM (titrated, usually from 76.9 µM), inactives show top-dose activity, negative = inhibition, hits mostly inhibitors; recombinant Eya2, OMFP fluorescence dephosphorylation (OMFP is methylfluorescein phosphate); also: potency is read from the fitted curve at half-maximal effect; % is scaled to controls: 0 for no effect and ±100 for the full control effect
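Eya2 (0.2 uM) preincubated 10 min at ambient with compound, then OMFP substrate added at 50 uM; 10 min reaction in 50 mM HEPES pH 7.5, 50 mM NaCl, 5 uM MgCl2, 0.05% BSA, 1 mM DTT. Fluorescence read at Ex 485/Em 525 nm.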
GALK inh – inhibitors of human galactokinase. P51570. Purified GALK, Kinase-Glo residual ATP luminescence. Potency, µM (series often up to 57.5 µM), for the others: at the highest dose activity change, negative = inhibition, actives largely listed as inhibitors. 270,000 compounds, 0.007% hits; active = well fitted curve in the direction sought with a large enough effect; inconclusive = small, poorly fitted or top-dose-only effect, or another doubt; inactive = no such curve, though single readings can be large; an effect the other way counts as inactive or inconclusive; also: potency is read from the fitted curve at half-maximal effect; % is scaled to controls: 0 for no effect and ±100 for the full control effect
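Compounds were pin-transferred into ATP buffer (35 uM final), then GALK plus galactose (5 nM, 100 uM final) was added. After 1 h at room temperature, Kinase-Glo Plus was added and luminescence read after 10 min.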
TRb SRC2 Alpha – disrupts human TRb binding to SRC2 peptide in AlphaScreen | 30 compounds, 50% hits | shares compounds with rTrxR1 inhibitor | Potency, µM | AlphaScreen TRb LBD-SRC2 peptide binding, luminescence
HepG2 viability – HepG2 cytotoxicity, 72 h ATP readout. 40 compounds, 50% hits. shares compounds with rTrxR1 inhibitor. Potency, µM. AID 2447. HepG2 viability, ATP luminescence (CellTiter-Glo), 72 h
AR-SRC2 inh – selectivity of TRb-SRC2 inhibitors: human androgen receptor-SRC2 inhibition | AID 2448 | shares compounds with rTrxR1 inhibitor | AR-LBD Tx-SRC2-3 fluorescence polarization, 3 h | 25 tested, under 10 active | calls only; call rule not given here
PPARg-DRIP2 inh – selectivity of TRb-SRC2 inhibitors: human PPARgamma coactivator binding inhibition. 25 tested, under 10 active. shares compounds with rTrxR1 inhibitor. PPARg LBD / Texas Red DRIP-2 peptide, fluorescence polarization, 3 h. Potency, µM
VDR-SRC2 FP sel – selectivity of TRb-SRC2 inhibitors: human vitamin D receptor-SRC2 inhibition; shares compounds with rTrxR1 inhibitor; VDR LBD/SRC2-3 peptide, fluorescence polarization, 3 h; Potency, µM; 25 tested, under 10 active
TRb SRC2 FluoFP – disrupts human TRb binding to fluorescein-SRC2 peptide | TRb LBD / fluorescein-SRC2 peptide, fluorescence polarization | Potency, µM | 20 tested, under 10 active | shares compounds with rTrxR1 inhibitor | AID 2487; call rule not given here
Active calls of the source: *; [ ] = remark or other dose. Unless noted, calls follow the shape of the full dose curve.

`C=C1C(=O)[C@]23C[C@H]1CCC2[C@]1(C)CCC[C@@](C)(C(=O)O)C1C[C@@H]3O` (stereo not given in full) gave Six1-Eya2 inh -22 and CtBP-E1A inh -3.
Screening CS(=O)(=O)c1ccc(C(=O)OCC(=O)Nc2ccc(OC(F)(F)F)cc2)cc1[N+](=O)[O-] returned rTrxR1 inhibitor 3.5µM*, TrxR1 substrate -3%, TRb SRC2 Alpha 17µM*, HepG2 viability inactive, AR-SRC2 inh inactive, PPARg-DRIP2 inh inactive, VDR-SRC2 FP sel inactive and TRb SRC2 FluoFP inactive.
`CCN(CC)C(=O)COC(=O)c1ccc(S(C)(=O)=O)c([N+](=O)[O-])c1` gave HepG2 viability inconclusive.
Screening CS(=O)(=O)c1ccc(C(=O)OCC(=O)Nc2cc(C(F)(F)F)ccc2Cl)cc1[N+](=O)[O-] returned rTrxR1 inhibitor 8.9µM*, TrxR1 substrate 1%, TRb SRC2 Alpha 17µM*, HepG2 viability 17µM*, AR-SRC2 inh inactive, PPARg-DRIP2 inh inactive, VDR-SRC2 FP sel inconclusive and TRb SRC2 FluoFP inactive.
Screening Cc1ccccc1NC(=O)COC(=O)c1ccc(S(C)(=O)=O)c([N+](=O)[O-])c1 returned rTrxR1 inhibitor 2.5µM*, TrxR1 substrate 2%, Six1-Eya2 inh -16, CtBP-E1A inh -28, Eya2 phos inh -6%, GALK inh -7%, TRb SRC2 Alpha 28µM*, HepG2 viability inconclusive, AR-SRC2 inh inactive, PPARg-DRIP2 inh inactive, VDR-SRC2 FP sel inactive and TRb SRC2 FluoFP inactive.
Screening CC(=O)c1cccc(NC(=O)COC(=O)c2ccc(S(C)(=O)=O)c([N+](=O)[O-])c2)c1 returned rTrxR1 inhibitor 1.6µM*, TrxR1 substrate 1%, Six1-Eya2 inh -17, CtBP-E1A inh -19, Eya2 phos inh 3%, GALK inh 4%, TRb SRC2 Alpha 87µM*, HepG2 viability inconclusive, AR-SRC2 inh inactive, PPARg-DRIP2 inh inactive, VDR-SRC2 FP sel 60µM* and TRb SRC2 FluoFP inconclusive.
For COc1ccc(N2C(N)=C(C#N)C(c3cc(CN4CCOCC4)cs3)C3=C2CCCC3=O)cc1 (stereo not given) the results were rTrxR1 inhibitor 7%[57.1 µM] and TrxR1 substrate -2%[57.1 µM].
Screening Cc1ccccc1CNC(=O)Cn1c(=O)c2cccn2c2cccnc21 returned rTrxR1 inhibitor 1% and TrxR1 substrate 2%.
COC(=O)c1nnn(-c2cccc(C)c2)c1C(=O)OC was read as rTrxR1 inhibitor 1% and TrxR1 substrate -3%.
